Sampled rows, rich in hits. Any-hit rate of the full collection: about 3.5%.
BoNT F protease: BoNT/F light chain protease inhibitors, primary screen, biochemical, flow cytometry, MLPCN library. hit rate 0.22% among 360,000. inhibition, % at 10 µM. Botulinum neurotoxin type F light chain protease (Clostridium botulinum). Multiplex microsphere protease cleavage assay; in the data active means inhibition above about 35%, passing the limit was not always enough; inconclusive means no clear call, values can overlap the other calls; further: plate controls were buffer without enzyme for full effect and enzyme alone for no effect
BoNT-A LC inh2: BoNT/A light chain protease inhibitors, primary screen, biochemical, flow cytometry, MLPCN library. Botulinum neurotoxin type A light chain protease (Clostridium botulinum A str. ATCC 3502). multiplex microsphere protease substrate cleavage. inhibition, % at 10 µM. hit rate 0.17% among 360,000. AID 588499, 2011; further: plate controls were buffer without enzyme for full effect and enzyme alone for no effect
Anthrax LF prot: Bacillus anthracis LF protease inhibitors, primary screen, biochemical, multiplex microsphere, MLPCN library; Lethal factor (Bacillus anthracis), P15917; multiplex microsphere protease cleavage assay; inhibition, % at 10 µM; hit rate 0.12% among 360,000; AID 588501, 2011; further: plate controls were buffer without enzyme for full effect and enzyme alone for no effect
Bead autofluor: compound fluorescence in toxin protease inhibitor counterscreen; compound autofluorescence counterscreen, microsphere flow cytometry; hits give high values; fluorescence intensity (test concentration not listed); hit rate 3.1% among 360,000; AID 624483; in the data active means fluorescence intensity above about 16000; inconclusive means no clear call, values can overlap the other calls
* = called active by the depositor. Unless noted, no stated cut-off is given here; in the data, active means inhibition above about 30%; inconclusive means no clear call, values can overlap the other calls; inactive means below that.

How did NS(=O)(=O)c1ccc(Nc2nc(-c3ccc(O)cc3)cs2)cc1 do in these assays?
BoNT F protease: -2; BoNT-A LC inh2: -2; Anthrax LF prot: -1; Bead autofluor: 21481*

Results for O=C(c1cc(COc2ccc(F)cc2Cl)on1)N1CCN(c2cnccn2)CC1 ?
BoNT F protease: 0; BoNT-A LC inh2: 1; Anthrax LF prot: -1; Bead autofluor: 5164

How did O=C(Nc1cc(C(F)(F)F)ccc1N1CCOCC1)C1Cc2ccccc2CN1C(=O)c1ccco1 (configuration not stated) do in these assays?
BoNT F protease: -1; BoNT-A LC inh2: 2; Anthrax LF prot: 2; Bead autofluor: 20221*

Results for CCOP(=O)(OCC)c1nc(/C=C/c2ccccc2)oc1NCc1ccc(OC)cc1 ?
BoNT F protease: -7; BoNT-A LC inh2: -6; Anthrax LF prot: -14; Bead autofluor: 24914*

What do the screens show for `Cc1cc(C)c(S(=O)(=O)ON2C(=O)c3ccccc3C2=O)cc1C`?
BoNT F protease: 0; BoNT-A LC inh2: inconclusive; Anthrax LF prot: -3; Bead autofluor: 23962*

What do the screens show for `COC(=O)c1sc(N)c(C(=O)OC)c1COC(=O)c1c(C)noc1C`?
BoNT F protease: 10; BoNT-A LC inh2: 6; Anthrax LF prot: -6; Bead autofluor: 20148*

How did O=[N+]([O-])c1ccc(N2CCCCC2)c2ncccc12 do in these assays?
BoNT F protease: -2; BoNT-A LC inh2: 3; Anthrax LF prot: -4; Bead autofluor: 4631

What do the screens show for `COc1ccc(-n2c(N)cc(=O)nc2SCC(=O)N2CCN(c3ccccc3)CC2)cc1`?
BoNT F protease: -13; BoNT-A LC inh2: -3; Anthrax LF prot: -1; Bead autofluor: 6629

What do the screens show for `CC(C)Oc1cccc(NC(=O)c2cccn(Cc3ccc4c(c3)OC(F)(F)O4)c2=O)c1`?
BoNT F protease: -7; BoNT-A LC inh2: -1; Anthrax LF prot: -8; Bead autofluor: 10002

What do the screens show for `N#Cc1nnn2c1nc(N)c1c(Cl)cccc12`?
BoNT F protease: -2; BoNT-A LC inh2: 0; Anthrax LF prot: -9; Bead autofluor: 6242

How did Cc1nn(-c2ccccc2)c(OC(=O)c2cccs2)c1S(=O)(=O)c1ccc([N+](=O)[O-])cc1 do in these assays?
BoNT F protease: 0; BoNT-A LC inh2: 0; Anthrax LF prot: -3; Bead autofluor: 16331*

How did Cc1ccc(CSc2nnc(-c3cccs3)n2C)cc1 do in these assays?
BoNT F protease: -10; BoNT-A LC inh2: 0; Anthrax LF prot: -1; Bead autofluor: 13667

Results for CC1Cc2ccccc2N1C(=O)Cn1c(=O)cc(O)c2ccccc21 (configuration not stated) ?
BoNT F protease: -9; BoNT-A LC inh2: inconclusive; Anthrax LF prot: -4; Bead autofluor: 24078*

How did O=C(O)c1ccc(S(=O)(=O)N2CCC(c3nc(-c4ccccc4Cl)no3)CC2)cc1 do in these assays?
BoNT F protease: -1; BoNT-A LC inh2: inconclusive; Anthrax LF prot: -2; Bead autofluor: 23179*

How did CC(=O)Nc1cccc(-c2ccnc3c2CC(C)(C(=O)Nc2ccc(Cl)c(C(F)(F)F)c2)O3)c1 (configuration not stated) do in these assays?
BoNT F protease: -10; BoNT-A LC inh2: -1; Anthrax LF prot: -2; Bead autofluor: 4081

Results for O=C(CC(O)(c1ccccc1)C(F)(F)C(F)F)c1cccs1 (configuration not stated) ?
BoNT F protease: -4; BoNT-A LC inh2: inconclusive; Anthrax LF prot: -1; Bead autofluor: 20372*

What do the screens show for `COc1ccc(CCn2c(=S)[nH]c3cc(C(=O)NCc4ccco4)ccc3c2=O)cc1OC`?
BoNT F protease: -2; BoNT-A LC inh2: -4; Anthrax LF prot: 1; Bead autofluor: 20732*

How did O=C(NCc1ccc2c(c1)OCO2)c1cc(-n2cnnc2)ccc1Cl do in these assays?
BoNT F protease: 1; BoNT-A LC inh2: 2; Anthrax LF prot: -1; Bead autofluor: 19482*

Results for CC(=O)c1cccc(NS(=O)(=O)c2cc(OCC(N)=O)c(C)cc2Cl)c1 ?
BoNT F protease: 4; BoNT-A LC inh2: 2; Anthrax LF prot: -2; Bead autofluor: 19294*

How did C#Cc1cccc(Nc2nc(NCc3ccccc3OC)nc3ccsc23)c1 do in these assays?
BoNT F protease: -4; BoNT-A LC inh2: 0; Anthrax LF prot: -3; Bead autofluor: 3717

What do the screens show for `Cc1cc(C(=O)CS(=O)(=O)c2ccc(F)cc2)cc(C)c1O`?
BoNT F protease: -5; BoNT-A LC inh2: 0; Anthrax LF prot: -12; Bead autofluor: 3210

Results for Cc1csc(NC(=O)C2CCN(C(=O)c3ccccc3C)CC2)n1 ?
BoNT F protease: 2; BoNT-A LC inh2: 0; Anthrax LF prot: -1; Bead autofluor: 4158

Results for Cc1cc(C)nc(N2CCCC(C(=O)NC(C)CCc3ccco3)C2)n1 (configuration not stated) ?
BoNT F protease: -2; BoNT-A LC inh2: inconclusive; Anthrax LF prot: -2; Bead autofluor: 23504*

Results for CCCN1CCN(C(=O)Nc2cccc(C(F)(F)F)c2)CC1 ?
BoNT F protease: -1; BoNT-A LC inh2: -1; Anthrax LF prot: 1; Bead autofluor: 1894

How did O=C(NN=Cc1ccc2c(c1)CCN2)c1cccs1 do in these assays?
BoNT F protease: -4; BoNT-A LC inh2: -1; Anthrax LF prot: 2; Bead autofluor: 3759

What do the screens show for `Cc1cc(OCCCN2CCC(C(O)(c3ccccc3)c3ccccc3)CC2)ccc1Br`?
BoNT F protease: -13; BoNT-A LC inh2: 0; Anthrax LF prot: -5; Bead autofluor: 6019

What do the screens show for `CC(=O)Nc1cccc(C(=O)N/N=C/c2cccc(C)n2)c1`?
BoNT F protease: 46*; BoNT-A LC inh2: 2; Anthrax LF prot: -3; Bead autofluor: 3846

What do the screens show for `CCn1c(SCC(=O)NC2CCCC2)nc2c(c1=O)SCC2`?
BoNT F protease: 5; BoNT-A LC inh2: 0; Anthrax LF prot: -1; Bead autofluor: 2975

What do the screens show for `C=CCOC1=CS(=O)(=O)N(Cc2ccc(Br)cc2)c2ccc(Br)cc21`?
BoNT F protease: -6; BoNT-A LC inh2: 0; Anthrax LF prot: -4; Bead autofluor: 3859

Results for COC(=O)[C@H](Cc1ccccc1)NC(=O)N1CCCCC1C (some centres not stated) ?
BoNT F protease: -4; BoNT-A LC inh2: 0; Anthrax LF prot: -1; Bead autofluor: 10036

What do the screens show for `O=C(COc1ccc(Br)cc1Cl)N1CCN(c2ncccn2)CC1`?
BoNT F protease: 10; BoNT-A LC inh2: 2; Anthrax LF prot: -4; Bead autofluor: 2736

Results for O=C1CCC(=O)N1c1ccc(S(=O)(=O)Nc2ccc(Br)cc2)cc1 ?
BoNT F protease: -2; BoNT-A LC inh2: 0; Anthrax LF prot: -2; Bead autofluor: 4265

Compound activity deposited in PubChem by NMMLSC.
